# Results filed as inconclusive are left out. Calls of active or inactive are those of the source. How the source made its calls: active means hit-call score of the fitted dose curve at least 0.9, where 1 is the maximum; inconclusive means response in the unintended direction; inactive means score below 0.9.
# Experiment: Tanguay_ZF_120hpf_SOMI_legacy: (Legacy) Oregon State University Tanguay Lab 120 Hour Post-fertilization zebrafish Assay for Somite Malformation (AID 2283647)
# Description: Tanguay_ZF_120hpf_legacy is a whole embryo, multiplexed endpoint assay using zebrafish larvae exposed for 120 hours post fertilization on a 96-well plate.Tanguay_ZF_120hpf_SOMI_legacy is one of one assay component(s) measured or calculated from the Tanguay_ZF_120hpf_legacy assay. It is designed to make measurements of zebrafish development as detected with brightfield microscopy of developing zebrafish embryos.Data from the assay component Tanguay_ZF_120hpf_SOMI_legacy was analyzed into 1 assay endpoints. This assay endpoint, Tanguay_ZF_120hpf_SOMI_legacy, was analyzed in the positive analysis fitting direction relative to DMSO as the negative control and baseline of activity. Using a type of morphology reporter, gain-of-signal activity can be used to understand changes in developmentals as they relate to the whole embryo. To generalize the intended target to other relatable targets, this assay endpoint is annotated to the zebrafish development intended target family, where the subfamily is somitogenesis.
# Zebrafish husbandry: Tropical 5D wild-type adult zebrafish were housed in at an approximate density of 1000 per 100 gallon tank at the Sinnhuber Aquatic Research Laboratory, Oregon State University, Corvallis, OR. Each tank was kept at standard laboratory conditions of 28C on a 14-h light/10-h dark photoperiod in fish water consisting of reverse osmosis water supplemented with a commercially available salt (Instant Ocean). Spawning funnels were placed into the tanks the night prior, and embryos were collected and staged. To increase bioavailability, the chorion was enzymatically removed using pronase (63.6mg/ml, >/= 3.5U/mg, Sigma-Aldrich: P5147) at 4 hours post fertilization (hpf) using a custom automated dechorionator.Chemical exposures: Six hpf dechorionated embryos were placed 1 embryo per well in a 96-well plate prefilled with 90 ul of EM using automated embryo placement systems (AEPS). Ten microliters of each row of dilution plate 2 was added to 2 exposure plates. The final DMSO concentration used was 0.64% (vol/vol). Thirty-two embryos were also exposed to 5uM trimethyltin chloride (positive control). Plates were sealed to prevent evaporation and foil covered to reduce light exposure and kept in a 28C incubator. Embryos were statically exposed until 120 hpf. At 24 hpf, embryos were assessed for photomotor response using a custom photomotor response analysis tool (PRAT) and for developmental toxicity endpoints (MO24: mortality at 24 hpf, DP: developmental progression, SM: spontaneous movement, and NC: notochord distortion). At 120 hpf, locomotor activity was measured using Viewpoint Zebralab and assessed for 18 endpoints. Zebrafish acquisition and analysis program (ZAAP), a custom program designed to inventory, acquire, and manage zebrafish data, was used to collect developmental endpoints as either present or absent (i.e., binary responses were recorded). If mortality occurred for an embryo (at either 24 or 120 hpf), the non-mortality endpoints were not measured.
Compound,outcome,AC50
CCCCc1ccccc1,inactive,
c1ccc(OP(Oc2ccccc2)Oc2ccccc2)cc1,inactive,
CC(Cl)(Cl)C(=O)O,inactive,
CCC1(c2ccccc2)C(=O)N=C(O)NC1=O (stereo not given),inactive,
Cc1ccc(O)cc1C,inactive,
ClC1=C(Cl)C2(Cl)C3C(Cl)C(Cl)CC3C1(Cl)C2(Cl)Cl (stereo not given),inactive,
CC(C)(C)c1ccc(O)cc1,inactive,
CCOc1ccc(C(C)(C)COCc2cccc(Oc3ccccc3)c2)cc1,inactive,
CCOC(=O)c1ccccc1C(=O)OCC,inactive,
c1cc2c3c(cccc3c1)CC2,inactive,
c1nc[nH]n1,inactive,
CCCCN(CCCC)N=O,inactive,
Cc1cccc(N)c1,inactive,
O=P1(N(CCCl)CCCl)NCCCO1 (stereo not given),inactive,
OCC1CO1 (stereo not given),inactive,
ClC(Cl)(Cl)c1ccccc1,inactive,
O=C(O)C(Cl)Cl,inactive,
Nc1cc2c3c(c1)C(c1ccccc1)=N[C@@H](NC(=O)c1cccnc1)C(=O)N3CC2,inactive,
COCCOCCO,inactive,
CCOS(=O)(=O)OCC,inactive,

Compound,outcome,AC50
O=[N+]([O-])c1ccc(Cl)c(Cl)c1,inactive,
Nc1ccc2ccccc2c1,inactive,
CCNc1nc(Cl)nc(NC(C)(C)C)n1,inactive,
Cc1ccc(N)cc1N,inactive,
CSC(C)(C)C=NO,inactive,
O=P(Oc1ccccc1)(Oc1ccccc1)Oc1ccccc1,inactive,
CCCCCCCc1ccc(O)cc1,inactive,
CCOP(=S)(Oc1ccc([N+](=O)[O-])cc1)c1ccccc1 (stereo not given),inactive,
CC(Cc1ccc(OCC(=O)O)cc1)NCC(O)c1csc(C(F)(F)F)n1 (stereo not given),inactive,
CCCCN(CCCC)SN(C)C(=O)Oc1cccc2c1OC(C)(C)C2,inactive,
c1ccc2c(c1)Nc1ccccc1S2,inactive,
Nc1ccc(Cl)cc1,inactive,
CCC(C)(C)c1ccc(O)cc1,,36.6 µM (active)
O=[N+]([O-])c1ccccc1,inactive,
O=C(O)C1C(C(=O)O)C2(Cl)C(Cl)=C(Cl)C1(Cl)C2(Cl)Cl (stereo not given),inactive,
[N-]=[N+]=[N-],inactive,
CCCN(CCC)c1c([N+](=O)[O-])cc(C(C)C)cc1[N+](=O)[O-],inactive,
CCN(CC)c1ccccc1,inactive,
CCOP(=S)(OCC)SCSCC,inactive,
CC(C)(C)OOC(C)(C)C,inactive,

# Reference: PubChem BioAssay (EPA / NIEHS)
